Results published in PubChem BioAssay (NCI).
The panel holds about 83,000 compounds, 20% with a hit somewhere; the sample as a whole holds those more often.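 Each cell line was grown in a 96-well plate and treated with one concentration of compound for 48 hours. Values below 10 were considered active.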 A number with no mark means an inactive call. Calls of active or inactive are those of the source.

Legend:
Assay in all cases: NCI-60 one-dose screen, 48 h (100 = growth as untreated, 0 = no growth, -100 = all killed)
DU-145 prostate = conditions: 10 µM unless noted
K-562 leukemia = conditions: 10 µM unless noted
MALME-3M melanoma = conditions: 10 µM unless noted
MDA-MB-231 breast = conditions: 10 µM unless noted
RXF 393 renal = conditions: 10 µM unless noted
SF-268 CNS = conditions: 10 µM unless noted
SF-295 CNS = conditions: 10 µM unless noted
SF-539 CNS = conditions: 10 µM unless noted
UACC-257 melanoma = conditions: 10 µM unless noted
M14 melanoma = conditions: 10 µM unless noted
HCT-15 colon = conditions: 10 µM unless noted
HT29 colon = conditions: 10 µM unless noted
SNB-75 CNS = conditions: 10 µM unless noted
SNB-19 CNS = conditions: 10 µM unless noted
U251 CNS = conditions: 10 µM unless noted
PC-3 prostate = conditions: 10 µM unless noted
SK-MEL-5 melanoma = conditions: 10 µM unless noted
UACC-62 melanoma = conditions: 10 µM unless noted
LOX IMVI melanoma = conditions: 10 µM
SK-MEL-28 melanoma = conditions: 10 µM unless noted

| SMILES | growth (DU-145 prostate) [%] | growth (K-562 leukemia) [%] | growth (MALME-3M melanoma) | growth (MDA-MB-231 breast) [%] | growth (RXF 393 renal) [%] | growth (SF-268 CNS) [%] | growth (SF-295 CNS) [%] | growth (SF-539 CNS) [%] | growth (UACC-257 melanoma) [%] | growth (M14 melanoma) [%] | growth (HCT-15 colon) [%] | growth (HT29 colon) [%] | growth (SNB-75 CNS) [%] | growth (SNB-19 CNS) [%] | growth (U251 CNS) [%] | growth (PC-3 prostate) [%] | growth (SK-MEL-5 melanoma) [%] | growth (UACC-62 melanoma) [%] | growth (LOX IMVI melanoma) | growth (SK-MEL-28 melanoma) [%] |
| --- | --- | --- | --- | --- | --- | --- | --- | --- | --- | --- | --- | --- | --- | --- | --- | --- | --- | --- | --- | --- |
| O=C(CCl)Nc1ccccc1SCc1cc(Cl)cc2c1OCOC2 | 101 | 32.1 | -69.1% (active) | 88.6 | 77.1 | 93.8 | 94 | 93.5 | 101 | 69.8 | 88.5 | 82.5 | 73.9 | 99.5 | 88.9 | 82.2 | 63.3 | 81.2 | -76% (active) | 94 |
| CC(C)Sc1ncnc2nc[nH]c12 | 121 | 113 | 109% | 105 | 93 | 121 | 107 | 100 | 91.7 | 105 | 103 | 113 | 115 | 99.5 | 107 | 91.6 | 104 | 93.3 | 100% | 82.8 |
| N#CC1(O)CCCCC1 | 103 | 102 | 104% | 118 | 110 | 98.5 | 103 | 105 | 90.2 | 95.7 | 99.6 | 104 | 49.2 | 108 | 94.7 | 95.2 | 106 | 106 | 91.7% | 109 |
| COc1ccc(/C=N/NC(=O)COCC(=O)N/N=C/c2ccc(OC)cc2)cc1 | 113 | 102 | 115% | 98.4 | 104 | 110 | 97.1 | 100 | 96.6 | 115 | 97.8 | 130 | 88.6 | 110 | 96.2 | 88.8 | 97.9 | 101 | 102% | 100 |
| CN(C)c1ccc(O)c2c1CC1CC3C(N(C)C)C(=O)C(C(N)=O)=C(O)C3(O)C(=O)C1=C2O (stereo not given) | 49 | 45.2 | 46.8% | 66.3 | 46.3 | 46.1 | 11.8 | 41.6 | 48.4 | 42.1 | 25.4 | 57.5 | 55.8 | 55.5 | 25.7 | 34.6 | 25.6 | 29 | 29.3% | 47.4 |
| C=C(OC(C)=O)c1ccccc1 | 113 | 83 | 108% | 103 | 113 | 102 | 105 | 108 | 83.7 | 97.3 | 114 | 98.4 | 98 | 106 | 89.8 | 79.4 | 101 | 97 | 94.4% | 118 |
| O=C(N/N=C\c1ccc(Cl)cc1Cl)c1ccncc1 | 111 | 96.7 | 99.1% | 98.9 | 118 | 98.7 | 103 | 105 | 104 | 100 | 102 | 90.1 | 77.4 | 92.8 | 92.7 | 94 | 98.9 | 106 | 85.4% | 103 |
| COc1cc(C(=O)O)c(O)c(C(C)(C)C)c1 | 106 | 101 | 102% | 103 | 117 | 105 | 102 | 102 | 97.9 | 105 | 108 | 109 | 96.8 | 98.9 | 95.2 | 97.6 | 96.5 | 104 | 98.8% | 109 |
